In general, AC50 refers to the concentration giving half of the maximal activity seen.

The text below walks through data of PubChem BioAssay (EPA / NIEHS).

Active and inactive are the calls of the source. How the source made its calls: active means hit-call score of the fitted dose curve at least 0.9, where 1 is the maximum; inactive means score below 0.9.

Read-out in this test: serum amyloid A (SAA), SAA1 (gene 6288)
Nature of the test: BSK_CASM3C_SAA: BioMAP Diversity Plus: CASM3C Assay for serum amyloid A (SAA) Biomarker Activity (AID 2283049).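 Further: SAA protein level quantified by ELISA.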 The following applies: primary human coronary artery smooth muscle cells; actives raise or lower the signal.
As to `ClCC(Cl)CCl`, the result was inactive.

For the molecule `CCOP(=S)(OCC)SCSP(=S)(OCC)OCC`, the result was inactive.

On to `CC(=O)C(Cl)C(=O)N(C)C` (centres undefined), for which the result was inactive.

For the molecule `COc1cc(-c2ccc(N)c(OC)c2)ccc1N`, the outcome was inactive.

Regarding `O=C1C2(Cl)C3(Cl)C4(Cl)C(Cl)(Cl)C5(Cl)C3(Cl)C1(Cl)C5(Cl)C24Cl` (centres undefined), the AC50 was 23.3 µM (active).

With `CCOC(=O)/C=C(C)/C=C/C[C@@H](C)CCCC(C)C`, the concentration at half-maximal activity (AC50) is 33.1 µM (active).

On to `CCOP(=S)(OCC)Oc1ccc(S(C)=O)cc1` (centres undefined), for which the outcome was inactive.

Take `ClC1(Cl)C2(Cl)C3(Cl)C4(Cl)C(Cl)(Cl)C5(Cl)C3(Cl)C1(Cl)C5(Cl)C24Cl` (centres undefined): the result was inactive.

Consider `CCC(=O)C(CC(C)N(C)C)(c1ccccc1)c1ccccc1` (centres undefined), for which the result was inactive.

As for `Cn1sc(Cl)cc1=O`, the outcome was inactive.

As for `Oc1cccc2cccnc12`, the outcome was inactive.

On to `CC(C)(C)c1cc(O)ccc1O`, for which the outcome was inactive.

`CCNc1nc(NC(C)(C)C)nc(SC)n1`: the result was inactive.

`CC(C)c1ccc(CO)cc1`: the result was inactive.

`CC(C)(C)CC(C)(C)c1ccc(O)cc1`: the AC50 was 10.7 µM (active).

For `CCN1CCC2(CC1)COc1cc3c(cc12)N(C(=O)c1ccc(-c2ccc(-c4nnc(C)o4)cc2C)cc1)CC3`, the AC50 was 32.5 µM (active).

As to `O=Cc1cccc(Oc2ccccc2)c1`, the outcome was inactive.

On to `Cc1ccccc1N`, for which the outcome was inactive.

For `O=C(O)C(Cl)(Cl)Cl`, the outcome was inactive.

In the case of `O=c1[nH]c(=O)[nH]c(=O)[nH]1`, the outcome was inactive.

With `O=[N+]([O-])c1ccc2c3c(cccc13)CC2`, the result was inactive.

Take `C=CC(=O)OCCCCCC(C)C`: the result was inactive.

As to `CCC(C)(C)c1ccc(O)c(C(C)(C)CC)c1`, the concentration at half-maximal activity (AC50) is 30 µM (active).

Consider `CCOP(=S)(OCC)SCCS(=O)(=O)CC`, for which the outcome was inactive.
